Reference: PubChem BioAssay AID1159580 (chemical genetic matrix, 2015)
“And” between values parts separate entries of the source, which are not always exact repeats. Equal entries are not always repeated. About 2,000 (36%) of roughly 5,500 compounds were called active. Inconclusive results (about 18%) are left out. Rule as the data show it: active = normalized growth mostly below about 0.91 (no sharp cut-off); inconclusive = no clear call, values can overlap the other calls; inactive = mostly above about 0.92. Some of the results follow.

Test: chemical genetic growth profiling, strain panel (AID 1159580);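 also: tested at 20 µM; growth read once vehicle control cultures reached saturation at 30 °C; 1 = growth at the plate median or of vehicle wells; lower values mean less growth of the strain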
Conditions: S. cerevisiae deletion strains, growth OD

Measured: normalized growth

COC(=O)C[C@H]1C(C)(C)[C@@H](O)[C@@H]2CC3=C4CC(O)O[C@@H](c5ccoc5)[C@]4(C)CCC3[C@@]1(C)C2=O (some centres not stated)
inactive: locus YAL013W, strain DEP1, hits give low values 1.01 | locus YAL021C, strain ccr4, hits give low values 1.01 | locus YAL026C, strain drs2, hits give low values 1.06 | locus YAL030W, strain snc1, hits give low values 1.03 | locus YBL061C, strain skt5, hits give low values 1.03 | locus YBR009C, strain hhf1, hits give low values 1.02 | locus YBR021W, strain FUR4, hits give low values 1.07 | locus YBR023C, strain chs3, hits give low values 1 | locus YBR171W, strain sec66, hits give low values 1.05 | locus YBR229C, strain ROT2, hits give low values 1 | locus YBR231C, strain swc5, hits give low values 1.03 | locus YBR279W, strain paf1, hits give low values 1.03 | locus YCL011C, strain gbp2, hits give low values 1 | locus YCL016C, strain dcc1, hits give low values 0.99 | locus YCL029C, strain bik1, hits give low values 0.99 | locus YCL069W, strain vba3, hits give low values 1.01 | locus YCR088W, strain abp1, hits give low values 1.02 | locus YDL005C, strain med2, hits give low values 1.03 | locus YDL035C, strain GPR1, hits give low values 1.03 | locus YDL040C, strain nat1, hits give low values 1.02 | locus YDL074C, strain BRE1, hits give low values 1.01 | locus YDL101C, strain DUN1, hits give low values 1 | locus YDL134C, strain PPH21, hits give low values 0.978 | locus YDL185W, strain tfp1, hits give low values 0.962 | locus YDL192W, strain arf1, hits give low values 0.989 | locus YDR001C, strain nth1, hits give low values 1.02 | locus YDR069C, strain doa4, hits give low values 1.02 | locus YDR101C, strain arx1, hits give low values 0.999 | locus YDR137W, strain rgp1, hits give low values 1.01 | locus YDR159W, strain sac3, hits give low values 1.09 | locus YDR162C, strain NBP2, hits give low values 0.987 | locus YDR195W, strain ref2 1.01 | locus YDR297W, strain sur2, hits give low values 1.03 | locus YDR318W, strain mcm21, hits give low values 0.991 | locus YDR334W, strain swr1, hits give low values 1.03 | locus YDR335W, strain msn5, hits give low values 1.01 | locus YDR388W, hits give low values 0.984 | locus YDR392W, strain spt3, hits give low values 0.938 | locus YDR502C, strain sam2, hits give low values 0.981 | locus YEL003W, strain gim4, hits give low values 1.05 | locus YEL037C, strain rad23, hits give low values 1.03 | locus YEL061C, strain CIN8 (second series), hits give low values 1.02 | locus YEL061C, strain CIN8, hits give low values 1.01 | locus YER015W, strain faa2, hits give low values 1.01 | locus YER016W, strain bim1, hits give low values 1.02 | locus YER110C, hits give low values 0.98 | locus YER111C, strain swi4, hits give low values 1.03 | locus YER155C, strain BEM2 (second series), hits give low values 1.08 | locus YER155C, strain BEM2, hits give low values 0.998 | locus YER167W, strain BCK2, hits give low values 1.01 | locus YFR010W, strain ubp6, hits give low values 1.05 | locus YGL078C, strain dbp3, hits give low values 0.97 | locus YGL086W, strain mad1, hits give low values 1.02 | locus YGL167C, strain pmr1, hits give low values 1.02 | locus YGL173C, strain kem1, hits give low values 1.06 | locus YGL227W, strain vid30, hits give low values 1.03 | locus YGL240W, strain doc1, hits give low values 1.04 | locus YGL248W, strain PDE1, hits give low values 1.01 | locus YGL253W, strain hxk2, hits give low values 1.04 | locus YGR078C, strain PAC10, hits give low values 0.985 | locus YGR135W, strain pre9, hits give low values 0.95 | locus YGR229C, strain SMI1, hits give low values 1.04 | locus YGR252W, strain gcn5, hits give low values 0.981 | locus YHR013C, strain ard1, hits give low values 1.01 | locus YHR027C, strain rpn1, hits give low values 1.02 | locus YHR030C, strain SLT2, hits give low values 1.01 | locus YHR079C, strain IRE1 (second series), hits give low values 0.984 | locus YHR079C, strain IRE1, hits give low values 1.01 | locus YHR094C, strain hxt1, hits give low values 0.979 | locus YHR129C, strain ARP1, hits give low values 1 | locus YHR142W, strain chs7, hits give low values 0.994 | locus YHR200W, strain rpn10, hits give low values 0.996 | locus YIL066C, strain RNR3, hits give low values 1.02 | locus YIL073C, strain SPO22, hits give low values 0.916 | locus YIL125W, strain kgd1, hits give low values 0.987 | locus YIR030C, strain dcg1, hits give low values 0.976 | locus YJL092W, strain hpr5, hits give low values 1.03 | locus YJL095W, strain BCK1 (second series), hits give low values 1.02 | locus YJL095W, strain BCK1, hits give low values 0.977 and 1.02 | locus YJL115W, strain asf1, hits give low values 1.03 | locus YJL129C, strain trk1, hits give low values 1 | locus YJL134W, strain LCB3, hits give low values 1 | locus YJL154C, strain vps35, hits give low values 1.02 | locus YJL164C, strain tpk1, hits give low values 1.01 | locus YJL166W, strain qcr8, hits give low values 1.03 | locus YJL168C, strain set2, hits give low values 0.991 | locus YJL187C, strain SWE1 (second series), hits give low values 0.987
